# Records with an inconclusive call do not appear. Entries that show only a call come without a potency. The source made the active and inactive calls. Calls follow the shape of the full dose curve.
# Experiment: qHTS for Inhibitors of Cell Surface uPA Generation: Wild-type Protective Antigen (WT-PrAg) Counterscreen for Cherry-picked Compounds
# Conditions: cells, WT protective antigen toxicity counterscreen; series mostly up to 115 µM
row,Structure (SMILES),Potency
1,COc1cccc(NC(=O)N2C3CCCC2CC(NC(C)=O)C3)c1 (centres undefined),inactive
2,O=S(=O)(NCCc1ccccc1F)c1cccc(S(=O)(=O)N2CCOCC2)c1,inactive
3,COC(=O)C(CCSC)NC(=O)Cn1ncc2c(=O)oc3ccccc3c21 (centres undefined),inactive
4,Cc1ccc(/C=N/NC(=O)c2ccc3nc[nH]c3c2)s1,inactive
5,NC(=O)c1cc2c3ccccc3ccn2c1-c1ccccc1,inactive
6,Clc1ccc(C2=NN=C3COc4ccccc4N3C2)cc1,inactive
7,O=C(/C=C/c1ccc(O)c(O)c1)O[C@@H]1C[C@](O)(C(=O)O)C[C@@H](O)[C@H]1O,inactive
8,CCN(CC)S(=O)(=O)c1ccc(C(=O)Nc2nnc(COC)o2)cc1,inactive
9,Cc1ccc(NC(=O)c2ccc(=O)[nH]n2)cc1S(=O)(=O)Nc1ccccc1Cl,inactive
10,Cn1nc(C(C)(C)C)c([N+](=O)[O-])c1C(=O)N1CCOCC1,inactive
11,CCn1nc(NS(=O)(=O)c2ccccc2)c2cc3cc(C)ccc3nc21,inactive
12,CC(C)(O)C#Cc1ccc(C(=O)N2CCCC(CCC(=O)NCc3ccccc3F)C2)cc1 (centres undefined),inactive
13,CCNc1nc(Nc2ccc(C)c(Cl)c2)c2cnn(C)c2n1,inactive
14,c1csc(CN2CCOCC2)c1,inactive
15,C/C=C/C(=O)Nc1cccc(C2=NOC3(C2)C[C@@H](C(N)=O)N(C(=O)c2cc([N+](=O)[O-])cc([N+](=O)[O-])c2C)C3)c1 (some centres undefined),inactive
16,COc1ccccc1N1CCN(C(=O)CCC(=O)N2CCN(c3ccc(F)cc3)CC2)CC1,inactive
17,CCCCCn1c(=O)c(C(=O)Nc2ccccn2)c(O)c2ccccc21,inactive
18,CCCCNC(=O)C1CCN(S(=O)(=O)c2c(C)noc2/C=C\c2ccc(OC)cc2)CC1,inactive
19,CCCNC(=O)C1CCC(CNS(=O)(=O)c2ccc3c(c2)CC(C)N3C(C)=O)CC1 (centres undefined),inactive

# — PubChem BioAssay AID720518 (National Center for Advancing Translational Sciences (NCATS), 2013)
